Common to all, as to assay: universal protein binding microarray (PBM); transcription factors of Arabidopsis thaliana; high values mean tight binding
The target of one assay is T1, GST-ANAC092(1-176) (Arabidopsis thaliana, UniProt Q9FKA0 1-176).
T1 sequence: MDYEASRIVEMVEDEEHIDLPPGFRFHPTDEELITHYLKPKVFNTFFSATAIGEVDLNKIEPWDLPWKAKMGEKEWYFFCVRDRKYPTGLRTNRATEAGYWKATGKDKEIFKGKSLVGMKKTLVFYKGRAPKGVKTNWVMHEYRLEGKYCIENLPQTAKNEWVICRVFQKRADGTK
As to conditions: protein: recombinant; tags: GST; chain copies: 2; dsDNA, one strand shown. Summed up:
(§1)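 Binding is expressed as the normalised enrichment score (E-score). Proteins carrying a GST tag, whether NAC-domain, full-length or DNA-binding-domain forms, were induced in cells, and zinc acetate was added for zinc-finger proteins. After purification on glutathione–Sepharose 4B and quantification by A280 or anti-GST western blot, each was applied in duplicate at 200 to 500 nM final to custom all-10-mer Agilent 4 × 180K arrays made double-stranded by primer extension. Gapped and ungapped 8-mers were scored.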

Another assay addresses T2, GST-ANAC019 NAC domain (Arabidopsis thaliana, UniProt Q9C932 14-162).
T2 sequence: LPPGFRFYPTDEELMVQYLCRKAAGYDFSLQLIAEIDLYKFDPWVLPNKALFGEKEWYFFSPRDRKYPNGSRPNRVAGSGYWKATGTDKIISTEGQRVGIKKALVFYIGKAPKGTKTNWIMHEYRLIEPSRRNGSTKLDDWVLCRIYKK
As to conditions: protein: recombinant; tags: GST; chain copies: 2; dsDNA, one strand shown. Summed up:
as §1

The next assay addresses T3, GST-ANAC055(1-171) (Arabidopsis thaliana, UniProt Q9LDY8 1-171).
T3 sequence: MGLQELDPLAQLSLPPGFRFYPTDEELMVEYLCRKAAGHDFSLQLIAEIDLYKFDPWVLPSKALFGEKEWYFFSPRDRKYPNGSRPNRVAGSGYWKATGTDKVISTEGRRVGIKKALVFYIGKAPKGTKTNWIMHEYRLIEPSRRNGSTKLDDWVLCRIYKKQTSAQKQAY
The conditions noted are these: protein: recombinant; tags: GST; chain copies: 2; dsDNA, one strand shown. In a few lines:
as §1

Another assay concerns the target T4, GST-ATAF1 NAC domain (Arabidopsis thaliana, UniProt Q39013 7-158).
T4 sequence: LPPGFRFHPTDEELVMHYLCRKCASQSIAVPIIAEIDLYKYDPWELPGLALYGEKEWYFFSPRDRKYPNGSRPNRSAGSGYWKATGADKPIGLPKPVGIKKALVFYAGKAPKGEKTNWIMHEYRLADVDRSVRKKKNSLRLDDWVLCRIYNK
As to conditions: protein: recombinant; tags: GST; chain copies: 2; dsDNA, one strand shown. In a few lines:
as §1

Assay [1] deals with T5, GST-ANAC092(1-285) full length (Arabidopsis thaliana, UniProt Q9FKA0 1-285).
T5 sequence: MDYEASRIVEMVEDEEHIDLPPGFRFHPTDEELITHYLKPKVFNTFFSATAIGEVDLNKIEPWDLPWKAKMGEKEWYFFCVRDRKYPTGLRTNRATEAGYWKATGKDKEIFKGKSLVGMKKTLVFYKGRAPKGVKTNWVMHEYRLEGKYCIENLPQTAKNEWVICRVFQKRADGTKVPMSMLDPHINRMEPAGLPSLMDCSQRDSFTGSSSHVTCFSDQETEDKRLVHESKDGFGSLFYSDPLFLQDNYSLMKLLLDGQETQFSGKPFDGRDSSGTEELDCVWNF
As to conditions: protein: recombinant; tags: GST; chain copies: 2; dsDNA, one strand shown. Summed up: as §1

A further assay has as its target T6, GST-NAP(1-166) (Arabidopsis thaliana, UniProt O49255 1-166).
T6 sequence: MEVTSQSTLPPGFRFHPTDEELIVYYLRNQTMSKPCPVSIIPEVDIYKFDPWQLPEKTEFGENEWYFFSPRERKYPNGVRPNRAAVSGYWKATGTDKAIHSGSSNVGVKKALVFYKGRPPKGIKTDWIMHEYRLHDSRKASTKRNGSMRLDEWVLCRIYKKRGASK
The conditions noted are these: protein: recombinant; tags: GST; chain copies: 2; dsDNA, one strand shown. Summed up:
as §1

The target in the next assay is T7, GST-VND3 NAC domain (Arabidopsis thaliana, UniProt Q9FH59 12-162).
T7 sequence: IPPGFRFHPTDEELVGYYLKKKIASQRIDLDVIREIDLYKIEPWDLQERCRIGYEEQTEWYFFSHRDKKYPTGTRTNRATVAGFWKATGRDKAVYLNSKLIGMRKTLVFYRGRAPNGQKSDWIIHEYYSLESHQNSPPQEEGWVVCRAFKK
The conditions noted are these: protein: recombinant; tags: GST; chain copies: 2; dsDNA, one strand shown. Summed up: as §1

The target in a further assay is T8, GST-VND7 NAC domain (Arabidopsis thaliana, UniProt Q9C8W9 9-158).
T8 sequence: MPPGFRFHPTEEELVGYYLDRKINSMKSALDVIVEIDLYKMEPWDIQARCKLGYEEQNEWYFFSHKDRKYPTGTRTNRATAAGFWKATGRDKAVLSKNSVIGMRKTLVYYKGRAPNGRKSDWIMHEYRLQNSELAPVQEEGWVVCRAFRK
The conditions noted are these: protein: recombinant; tags: GST; chain copies: 2; dsDNA, one strand shown. Summed up:
as §1

Another assay concerns the target T9, GST-NST2(1-184) (Arabidopsis thaliana, UniProt Q9M274 1-184).
T9 sequence: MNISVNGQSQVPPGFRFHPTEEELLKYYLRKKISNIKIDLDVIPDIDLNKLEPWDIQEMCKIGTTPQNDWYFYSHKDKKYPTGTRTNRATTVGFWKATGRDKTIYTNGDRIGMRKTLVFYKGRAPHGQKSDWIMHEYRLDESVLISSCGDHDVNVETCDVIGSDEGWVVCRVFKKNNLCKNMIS
As to conditions: protein: recombinant; tags: GST; chain copies: 2; dsDNA, one strand shown. Summed up:
as §1

In another assay the target is T10, GST-NTL8 NAC domain (Arabidopsis thaliana, UniProt Q9XIN7 14-156).
T10 sequence: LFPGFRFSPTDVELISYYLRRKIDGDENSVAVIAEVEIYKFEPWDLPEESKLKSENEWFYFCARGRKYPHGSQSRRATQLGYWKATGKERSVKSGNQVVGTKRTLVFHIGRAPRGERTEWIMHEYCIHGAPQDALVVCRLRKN
The conditions noted are these: protein: recombinant; tags: GST; chain copies: 2; dsDNA, one strand shown. In a few lines: as §1

The target of the next assay is GST-WRKY1(266-371) (Arabidopsis thaliana, UniProt Q9SI37 266-371). As to conditions: protein: recombinant; tags: GST; dsDNA, one strand shown. Summed up:
as §1

The target of another assay is GST-NTL6(1-168) (Arabidopsis thaliana, UniProt Q9SCK6 1-168). The conditions noted are these: protein: recombinant; tags: GST; chain copies: 2; dsDNA, one strand shown. Summed up:
as §1

GST-WRKY1(266-371), sequence (Q9SI37 266-371): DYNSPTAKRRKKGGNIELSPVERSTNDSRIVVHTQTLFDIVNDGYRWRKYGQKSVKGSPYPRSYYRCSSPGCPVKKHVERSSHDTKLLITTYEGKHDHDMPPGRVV
GST-NTL6(1-168), sequence (Q9SCK6 1-168): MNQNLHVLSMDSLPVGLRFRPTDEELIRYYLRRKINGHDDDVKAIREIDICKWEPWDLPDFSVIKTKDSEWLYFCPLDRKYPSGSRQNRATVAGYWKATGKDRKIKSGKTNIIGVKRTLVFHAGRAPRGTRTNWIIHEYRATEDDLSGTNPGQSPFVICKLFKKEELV

With GCACGGTA, the binding signal came to 0.375 E-score with GST-ANAC092(1-176); 0.2 E-score with GST-ANAC019 NAC domain; 0.189 E-score in the assay with GST-ANAC055(1-171); 0.134 E-score in the assay with GST-ATAF1 NAC domain; 0.408 E-score in [1]; 0.102 E-score with GST-NAP(1-166). The binding signal with GST-VND3 NAC domain stood at 0.124 E-score; with GST-VND7 NAC domain, 0.122 E-score.

As for GTCAATCA, the binding signal with GST-ANAC019 NAC domain is 0.0668 E-score; in the assay with GST-ANAC055(1-171), 0.0807 E-score; in assay [1], 0.169 E-score; with GST-NST2(1-184), 0.0647 E-score; with GST-NTL8 NAC domain, 0.0888 E-score; in the assay with GST-VND3 NAC domain it was 0.132 E-score. Besides, the binding signal turned out to be 0.114 E-score with GST-VND7 NAC domain and 0.435 E-score with GST-WRKY1(266-371).

Consider CAAGACCA, for which the binding signal with GST-ANAC092(1-176) was found to be 0.106 E-score; with GST-NTL6(1-168), 0.0845 E-score; with GST-ANAC055(1-171) it was 0.092 E-score; with GST-ATAF1 NAC domain, 0.0751 E-score; with GST-NST2(1-184), 0.0893 E-score; with GST-VND3 NAC domain, 0.0681 E-score. Also, the binding signal with GST-WRKY1(266-371) came to 0.408 E-score.

On to AGTCAATC, for which the binding signal in the assay with GST-ANAC092(1-176) was determined as 0.0925 E-score; in the assay with GST-NTL6(1-168) it was 0.0768 E-score; with GST-ANAC019 NAC domain, 0.0741 E-score; in the assay with GST-ATAF1 NAC domain, 0.0533 E-score; in [1] it was 0.0868 E-score; with GST-NAP(1-166), 0.0978 E-score. Moreover, the binding signal in the assay with GST-NST2(1-184) was 0.0674 E-score; with GST-NTL8 NAC domain, 0.122 E-score; with GST-VND3 NAC domain, 0.0908 E-score; in the assay with GST-WRKY1(266-371), 0.468 E-score.

Consider AGTCGTGC, for which the binding signal was determined as 0.412 E-score with GST-ANAC019 NAC domain; 0.341 E-score with GST-ANAC055(1-171); 0.264 E-score in the assay with GST-ATAF1 NAC domain; 0.324 E-score in the assay with GST-VND3 NAC domain; 0.273 E-score with GST-VND7 NAC domain; 0.294 E-score with GST-WRKY1(266-371).

On to ATTGACTA, for which the binding signal came out at 0.0863 E-score with GST-ANAC092(1-176); 0.18 E-score with GST-ANAC055(1-171); 0.259 E-score in the assay with GST-ATAF1 NAC domain; 0.153 E-score in assay [1]; 0.0723 E-score in the assay with GST-NAP(1-166); 0.182 E-score with GST-NST2(1-184). For the same sequence, the binding signal turned out to be 0.228 E-score in the assay with GST-VND3 NAC domain and 0.466 E-score with GST-WRKY1(266-371).

As for AATGGTCA, the binding signal came to 0.0526 E-score in the assay with GST-NTL6(1-168), 0.0734 E-score in the assay with GST-VND3 NAC domain and 0.434 E-score with GST-WRKY1(266-371).

For CTAGTCAA, the binding signal was 0.0699 E-score with GST-ANAC019 NAC domain; 0.171 E-score with GST-ANAC055(1-171); 0.148 E-score in the assay with GST-ATAF1 NAC domain; 0.0883 E-score in [1]; 0.0822 E-score with GST-NTL8 NAC domain; 0.166 E-score in the assay with GST-VND3 NAC domain. The binding signal with GST-VND7 NAC domain was determined as 0.08 E-score; with GST-WRKY1(266-371) it was 0.474 E-score.

On to AAAGTCGT, for which the binding signal in the assay with GST-ANAC019 NAC domain worked out at 0.29 E-score; with GST-ANAC055(1-171), 0.271 E-score; with GST-ATAF1 NAC domain, 0.258 E-score; with GST-NAP(1-166), 0.132 E-score; with GST-NST2(1-184) it was 0.13 E-score; with GST-VND3 NAC domain it was 0.145 E-score. The binding signal with GST-VND7 NAC domain came out at 0.176 E-score; with GST-WRKY1(266-371), 0.429 E-score.

Consider CTATTGAC, for which the binding signal in the assay with GST-NTL6(1-168) was determined as 0.075 E-score; in the assay with GST-ANAC055(1-171), 0.0817 E-score; in the assay with GST-ATAF1 NAC domain, 0.0721 E-score; with GST-NAP(1-166), 0.0658 E-score; in the assay with GST-VND3 NAC domain it was 0.06 E-score; in the assay with GST-WRKY1(266-371) it was 0.451 E-score.

Regarding TGACTAAA, the binding signal was determined as 0.0547 E-score in the assay with GST-NTL6(1-168); 0.0691 E-score in the assay with GST-ANAC019 NAC domain; 0.111 E-score with GST-NST2(1-184); 0.0682 E-score in the assay with GST-VND3 NAC domain; 0.0902 E-score with GST-VND7 NAC domain; 0.42 E-score with GST-WRKY1(266-371).

Turning to TATGACCA, the results for the binding signal with GST-VND3 NAC domain and in the assay with GST-WRKY1(266-371) were 0.117 E-score and 0.424 E-score, respectively.

Turning to CTTGACCA, the binding signal with GST-ANAC092(1-176) is 0.0818 E-score; in the assay with GST-ANAC019 NAC domain it was 0.0734 E-score; in the assay with GST-ANAC055(1-171), 0.104 E-score; with GST-ATAF1 NAC domain it was 0.145 E-score; in the assay with GST-NST2(1-184) it was 0.1 E-score; in the assay with GST-VND3 NAC domain, 0.119 E-score. The binding signal with GST-WRKY1(266-371) came to 0.484 E-score.

As for TTCGTCAA, the binding signal with GST-NTL6(1-168) was found to be 0.0728 E-score; in the assay with GST-ANAC055(1-171), 0.0829 E-score; with GST-ATAF1 NAC domain it was 0.106 E-score; in [1] it was 0.0695 E-score; in the assay with GST-NST2(1-184) it was 0.0662 E-score; with GST-VND3 NAC domain, 0.0782 E-score. Further, in the assay with GST-WRKY1(266-371), the binding signal turned out to be 0.437 E-score.

In the case of GGATTGAC, the binding signal with GST-ANAC092(1-176) came to 0.0627 E-score; in the assay with GST-NTL6(1-168) it was 0.0579 E-score; with GST-ANAC019 NAC domain, 0.102 E-score; with GST-ANAC055(1-171), 0.0598 E-score; with GST-NAP(1-166), 0.0556 E-score; with GST-NST2(1-184) it was 0.12 E-score. Also, the binding signal with GST-VND3 NAC domain is 0.094 E-score; with GST-WRKY1(266-371), 0.459 E-score.

Source of the values: paper PMC4081100, “A DNA-binding-site landscape and regulatory network analysis for NAC transcription factors in Arabidopsis thaliana”.
